Measured values published in PubChem BioAssay.
Values without a mark were called inactive. For some of these results: Results with a measured potency or affinity are listed apart. Active and inactive are the calls of the source. Unless noted, how the calls were made is not given here.

Experiments:
[1] = antimalarial activity against Dd2 strain (AID 2302;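 active means growth inhibition above 50% at the single 2 µM test dose, taken to imply half-maximal potency below 2 µM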;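 further: 0% = DMSO untreated growth and 100% = chloroquine plus artemisinin killed control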); conditions: P. falciparum Dd2 in RBCs, LDH growth readout, 72 h; at 2 µM; active compounds read high
[2] = human hepatoma cell viability loss – ATP luminescence, cytotoxicity control for P. falciparum antimalarial project, primary screen (AID 2303;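 active means inhibition above 50%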;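 further: 0% = DMSO wells and 100% = digitonin-killed cells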); conditions: HepG2 viability, 24-48 h, at 10 µM, active compounds read high
[3] = target: L-lactate dehydrogenase (Plasmodium falciparum (isolate CDC / Honduras)) (UniProt Q27743); assay: PfLDH activity inhibition – cell lysate, 3D7 strain, counter-screen for P. falciparum growth inhibition project (AID 2304);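 further: 0% = vehicle and 100% = reference inhibitor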; conditions: P. falciparum 3D7 crude extract, LDH APAD/NBT absorbance; at 2 µM; active compounds read high
Sequence of L-lactate dehydrogenase (Plasmodium falciparum (isolate CDC / Honduras)) (Q27743 whole entry, looked up): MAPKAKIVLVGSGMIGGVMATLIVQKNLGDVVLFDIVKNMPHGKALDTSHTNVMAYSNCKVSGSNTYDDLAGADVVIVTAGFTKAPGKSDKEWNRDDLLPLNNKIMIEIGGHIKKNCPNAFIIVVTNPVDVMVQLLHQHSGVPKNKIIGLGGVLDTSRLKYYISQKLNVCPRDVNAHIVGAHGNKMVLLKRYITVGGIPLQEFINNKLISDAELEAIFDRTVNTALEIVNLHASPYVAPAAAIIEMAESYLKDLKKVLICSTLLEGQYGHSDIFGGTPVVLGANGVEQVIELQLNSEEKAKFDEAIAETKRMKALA

[4] = inhibition of 3D7 malaria parasite growth – strain 3D7 (AID 2306);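 further: 0% = DMSO wells and 100% = chloroquine plus artemisinin control wells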; conditions: P. falciparum 3D7 erythrocytic growth, LDH absorbance, 72 h; at 2 µM; active compounds read high
[5] = target: Calcium-dependent protein kinase 1 (Plasmodium falciparum (isolate 3D7)) (UniProt P62344); assay: PfCDPK1 kinase inhibitors, biochemical, TCAMS library (AID 1159585; cut-off not given, nearly all actives have IC50 up to about 0.98 µM;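 further: inhibitors leave more ATP so luminescence rises with inhibition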); conditions: recombinant PfCDPK1, Kinase-Glo ATP depletion luminescence
Sequence of Calcium-dependent protein kinase 1 (Plasmodium falciparum (isolate 3D7)) (P62344 whole entry, looked up): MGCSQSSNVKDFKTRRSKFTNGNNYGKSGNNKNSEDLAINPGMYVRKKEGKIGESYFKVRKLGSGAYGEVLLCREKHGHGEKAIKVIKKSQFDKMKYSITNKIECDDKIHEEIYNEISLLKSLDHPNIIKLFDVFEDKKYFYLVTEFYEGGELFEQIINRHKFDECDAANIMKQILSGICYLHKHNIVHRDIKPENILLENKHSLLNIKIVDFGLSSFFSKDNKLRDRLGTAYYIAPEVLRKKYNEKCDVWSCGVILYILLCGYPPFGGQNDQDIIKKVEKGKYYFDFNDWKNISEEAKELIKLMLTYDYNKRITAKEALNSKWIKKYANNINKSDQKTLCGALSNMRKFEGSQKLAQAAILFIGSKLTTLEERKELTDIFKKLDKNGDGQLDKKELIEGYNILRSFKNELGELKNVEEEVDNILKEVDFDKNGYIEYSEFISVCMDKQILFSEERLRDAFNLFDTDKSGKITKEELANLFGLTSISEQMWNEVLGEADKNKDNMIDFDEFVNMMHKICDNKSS

[6] = target: Plasmodium falciparum protein kinase 6 (PK6, PF3D7_1337100) (UniProt Q8IDW1); assay: PfPK6 kinase inhibitors, biochemical, TCAMS library (AID 1159586); conditions: recombinant PfPK6, Kinase-Glo ATP depletion luminescence
Sequence of Plasmodium falciparum protein kinase 6 (PK6, PF3D7_1337100) (Q8IDW1 1-305): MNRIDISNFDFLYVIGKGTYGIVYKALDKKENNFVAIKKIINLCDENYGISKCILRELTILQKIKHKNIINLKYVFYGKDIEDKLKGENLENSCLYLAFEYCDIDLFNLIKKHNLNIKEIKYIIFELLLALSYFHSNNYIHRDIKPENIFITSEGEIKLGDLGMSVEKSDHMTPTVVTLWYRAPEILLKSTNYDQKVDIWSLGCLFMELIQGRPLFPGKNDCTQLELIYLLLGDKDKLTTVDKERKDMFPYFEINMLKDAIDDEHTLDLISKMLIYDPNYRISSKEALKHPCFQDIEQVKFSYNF

[7] = target: Protein kinase 7 (PK7), Plasmodium falciparum 3D7 (PF3D7_0213400) (UniProt Q7YTF7); assay: inhibition of Plasmodium PK7 catalytic activity – biochemical, TCAMS antimalarial set, Kinase-Glo luminescence (AID 1159587); conditions: recombinant PfPK7, Kinase-Glo ATP depletion luminescence
Sequence of Protein kinase 7 (PK7), Plasmodium falciparum 3D7 (PF3D7_0213400) (Q7YTF7 1-343): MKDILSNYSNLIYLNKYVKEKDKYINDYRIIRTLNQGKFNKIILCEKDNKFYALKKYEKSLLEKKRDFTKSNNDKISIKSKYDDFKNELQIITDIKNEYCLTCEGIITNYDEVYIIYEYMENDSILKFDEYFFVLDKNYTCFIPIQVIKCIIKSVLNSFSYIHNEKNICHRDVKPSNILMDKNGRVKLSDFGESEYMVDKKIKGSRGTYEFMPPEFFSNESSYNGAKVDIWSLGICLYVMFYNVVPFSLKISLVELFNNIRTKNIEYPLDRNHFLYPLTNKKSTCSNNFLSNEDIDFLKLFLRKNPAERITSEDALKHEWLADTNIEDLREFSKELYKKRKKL

[8] = target: Calcium-dependent protein kinase 4 (Plasmodium falciparum (isolate 3D7)) (UniProt Q8IBS5); assay: PfCDPK4 kinase inhibitors, biochemical, TCAMS library (AID 1159588; cut-off not given, nearly all actives have IC50 up to about 0.91 µM); conditions: recombinant PfCDPK4, Kinase-Glo ATP depletion luminescence
Sequence of Calcium-dependent protein kinase 4 (Plasmodium falciparum (isolate 3D7)) (Q8IBS5 whole entry, looked up): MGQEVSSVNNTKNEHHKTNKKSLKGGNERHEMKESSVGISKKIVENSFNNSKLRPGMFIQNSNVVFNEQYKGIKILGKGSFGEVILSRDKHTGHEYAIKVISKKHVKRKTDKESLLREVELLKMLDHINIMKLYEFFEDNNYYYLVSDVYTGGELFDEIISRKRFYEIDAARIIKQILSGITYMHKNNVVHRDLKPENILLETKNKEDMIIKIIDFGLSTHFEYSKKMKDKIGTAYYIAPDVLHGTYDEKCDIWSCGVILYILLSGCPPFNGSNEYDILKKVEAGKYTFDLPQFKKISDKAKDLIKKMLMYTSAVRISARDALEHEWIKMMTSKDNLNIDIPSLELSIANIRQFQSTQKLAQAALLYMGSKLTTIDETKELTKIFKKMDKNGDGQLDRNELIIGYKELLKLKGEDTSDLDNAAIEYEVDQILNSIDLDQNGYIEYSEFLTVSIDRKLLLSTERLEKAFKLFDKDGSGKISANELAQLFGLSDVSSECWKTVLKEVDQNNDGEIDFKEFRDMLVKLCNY

| SMILES | growth inhibition [1] | inhibition [2] | inhibition [3] [%] | growth inhibition [4] | outcome [5] | outcome [6] | outcome [7] | outcome [8] |
| --- | --- | --- | --- | --- | --- | --- | --- | --- |
| Cc1[nH]c(C)c(-c2ccc(-c3ccccc3Cl)nc2)c(=O)c1Br | 96% (active) | -2% | -5 | 97% (active) | inactive | inactive | inactive | inactive |
| CC(C)C(=O)NC(Nc1ccc([N+](=O)[O-])cc1)C(Cl)(Cl)Cl (stereo not drawn) | 84% (active) | 7% | -6 | 97% (active) | inactive | inactive | inactive | inactive |
| CCOC(=O)c1ccc(NCc2ccccn2)cc1 | -2% | -3% | -6 | 99% (active) | inactive | inactive | inactive | inactive |
| Cc1cc(O)c(CN2CCN(Cc3cccs3)CC2)cc1C(C)C | 97% (active) | 7% | -2 | 98% (active) | inactive | inactive | inactive | inactive |
| O=C(Nc1cccc(-c2ccc(CN3CCCC3)cc2)c1)c1cccc(Cl)c1 | 61% (active) | 32% | -3 | 100% (active) | inactive | inactive | inactive | inactive |
| CN(Cc1c(Cl)cnn1C)S(=O)(=O)c1ccc2ccccc2c1 | 36% | 7% | -2 | 94% (active) | inactive | inactive | inactive | inactive |
| COC(=O)c1cc(C(=O)CN(Cc2ccccc2)C(C)C)ccc1O | -1% | 7% | -2 | 97% (active) | inactive | inactive | inactive | inactive |
| Cc1ccc(C)c(C2CCN(CCCCNC(=O)c3ccc(NC(=O)c4ccc(Cl)cc4)cc3)CC2)c1 | 13% | 15% | 7 | 94% (active) | inactive | inactive | inactive | inactive |
| CC(NC(=O)c1cc(-c2ccccc2)nc2c1cnn2C(C)C)C1CC1 (stereo not drawn) | 88% (active) | 35% | -2 | 101% (active) | inactive | inactive | inactive | inactive |
| Cc1c(S(=O)(=O)Nc2ccc3nccc(N4CCN[C@H](C)C4)c3c2)sc2ccc(Cl)cc12 | 0% | 16% | -3 | 96% (active) | inactive | inactive | inactive | inactive |
| NC(N)=Nc1nc(-c2ccc(NCc3ccc(CNc4cccc(-c5csc(N=C(N)N)n5)c4)cc3)cc2)cs1 | 99% (active) | 11% | 0 | 102% (active) | inactive | inactive | inactive | inactive |
| COc1ccc(CNCCc2cccs2)cc1-c1ccc(OC)c(S(=O)(=O)NCCN2CCCC2)c1 | 19% | 16% | 1 | 96% (active) | inactive | inactive | inactive | inactive |
| O=C(CCn1c2ccccc2c2ccccc21)NN=Cc1ccco1 | -3% | 6% | -3 | 96% (active) | inactive | inactive | inactive | inactive |
| COc1ccc(CN2CCC(CNCC(c3ccccc3)c3ccccc3)CC2)cc1 | 95% (active) | 84% (active) | -4 | 102% (active) | inactive | inactive | inactive | inactive |
| Cc1ccc(N2C(N)=NC(N)=NC2c2ccccc2)cc1 (stereo not drawn) | 1% | 11% | -1 | 94% (active) | inactive | inactive | inactive | inactive |
| CCC(CCON1C(N)=NC(N)=NC1(C)C)c1ccc(Cl)c(Cl)c1 (stereo not drawn) | 98% (active) | 68% (active) | -7 | 94% (active) | inactive | inactive | inactive | inactive |
| Cc1cc(NC(=O)c2cccs2)ccc1OC1CCN(Cc2ccccc2)C1 (stereo not drawn) | 87% (active) | 7% | -1 | 84% (active) | inactive | inactive | inactive | inactive |
| Cc1ccc(Nc2nc(C)cc(NC3CCN(C)CC3)n2)cc1 | 21% | 14% | 2 | 100% (active) | inactive | inactive | inactive | inactive |
| CC(C)CNCc1ccc(-c2cccc(CNc3ccc4ncccc4c3)c2)cc1 | 31% | 29% | -2 | 96% (active) | inactive | inactive | inactive | inactive |
| O=C(/C=C/c1ccc(Cl)c(Cl)c1)NCCCCCN1CCC(NC(=O)Nc2cc(Cl)ccc2Cl)CC1 | 31% | 99% (active) | 0 | 99% (active) | inactive | inactive | inactive | inactive |
| COc1ccc2c(c1C1CCN(CCCCNC(=O)c3ccc(NC(=O)c4ccc(Cl)cc4)cc3)CC1)CCCC2 | 99% (active) | 19% | -2 | 101% (active) | inactive | inactive | inactive | inactive |

| SMILES | growth inhibition [1] | inhibition [2] | inhibition [3] [%] | growth inhibition [4] | outcome [5] | outcome [6] | outcome [7] | outcome [8] |
| --- | --- | --- | --- | --- | --- | --- | --- | --- |
| COc1ccc(NC(=O)[C@H](CC(C)C)Nc2cc(C)nc(NCc3ccccc3C)n2)cc1 | 78% (active) | 12% | 0 | 101% (active) | inactive | inactive | inactive | inactive |
| O=S(=O)(Nc1cc2c(cc1OCc1ccccc1)CCN(C1CCC1)CC2)c1ccc(-c2ccc(Cl)cc2)cc1 | 12% | 18% | 0 | 92% (active) | inactive | inactive | inactive | inactive |
| COc1ccc(-c2cnc(NCc3ccccc3)nc2)cc1CNC1CCN(C)CC1 | 64% (active) | 19% | 1 | 96% (active) | inactive | inactive | inactive | inactive |
| CC(=O)Nc1ncc(C(=O)Nc2cccc(-c3ccc(-c4nc5ccc(C(F)(F)F)cc5[nH]4)cc3)c2)s1 | 94% (active) | 83% (active) | -4 | 101% (active) | inactive | inactive | inactive | inactive |
| COC(=O)c1cccc(NC(=O)NC2CCN(c3ccnc(Nc4ccc(OC)cc4)n3)C2)c1 (stereo not drawn) | 65% (active) | 1% | -3 | 99% (active) | inactive | inactive | inactive | inactive |
| O=C(/C=C/c1ccc(Cl)cc1)NCCCCCN1CCCN(C(=O)Nc2ccc(Cl)c(C(F)(F)F)c2)CC1 | 1% | 54% (active) | 1 | 95% (active) | inactive | inactive | inactive | inactive |
| CC(C)C(C(=O)n1ncc2c3c(N)nc(N)nc3ccc21)C(C)C | 8% | 67% (active) | -8 | 98% (active) | inactive | inactive | inactive | inactive |
| CN1CCCC(CN2CCN(Cc3ccc(-c4ccc(-c5nc6ccccc6[nH]5)cc4)cc3)CC2)C1 (stereo not drawn) | 100% (active) | 69% (active) | 0 | 101% (active) | inactive | inactive | inactive | inactive |
| O=C(C=Cc1ccc(Cl)c(Cl)c1)NCCCCCN1CCC(CCCNC(=O)c2ccc3c(c2)OCO3)CC1 | 64% (active) | 38% | -5 | 98% (active) | inactive | inactive | inactive | inactive |
| Cc1ccccc1C1CCN(C2CCC(NC(=O)/C=C/c3ccc(F)cc3)CC2)CC1 (stereo not drawn) | 30% | 61% (active) | -2 | 87% (active) | inactive | inactive | inactive | inactive |
| CNC(=O)c1cncc(/C=C/c2ccccc2S(N)(=O)=O)c1 | 77% (active) | 17% | -1 | 100% (active) | inactive | inactive | inactive | inactive |
| CCCCCCOc1ccc(C(=O)NCCCC2CCCN(CCCCCNC(=O)C=Cc3ccc(Cl)c(Cl)c3)C2)cc1 (stereo not drawn) | 12% | 20% | 2 | 96% (active) | inactive | inactive | inactive | inactive |
| CNC(=O)CNC(=O)COc1cccc2ccccc12 | -6% | 3% | -8 | 98% (active) | inactive | inactive | inactive | inactive |
| CC(=O)Nc1nc(C(=O)Nc2ccc(-c3cccc(-c4nc5ccc(C(F)(F)F)cc5[nH]4)c3)cc2)cs1 | 97% (active) | 79% (active) | -2 | 101% (active) | inactive | inactive | inactive | inactive |
| Cc1nc(-c2nc(NCCc3ccncc3)ncc2-c2ccsc2)sc1C | 87% (active) | 10% | -1 | 92% (active) | inactive | inactive | inactive | inactive |
| CC[C@H](NC(=O)c1c(N)c(-c2sccc2Cl)nc2ccccc12)c1ccccc1 | 92% (active) | 0% | -4 | 99% (active) | inactive | inactive | inactive | inactive |
| COc1ccc2nc(-c3cccc(C)n3)nc(Nc3ccncc3)c2c1 | 42% | -1% | -3 | 101% (active) | inactive | inactive | inactive | inactive |
| CCCOc1ccc2ccccc2c1CNCCCCCCNCc1c(OCCC)ccc2ccccc12 | 90% (active) | 100% (active) | 0 | 94% (active) | inactive | inactive | inactive | inactive |
| CCCCN1C(=O)C(c2ccccc2)(c2ccccc2)N=C1N | 34% | 19% | 7 | 87% (active) | inactive | inactive | inactive | inactive |
| CN1CCCCC1CCc1cc(C(=O)Nc2ccc(-c3ccc(O)cc3)cc2)ccc1O (stereo not drawn) | 11% | 6% | 3 | 91% (active) | inactive | inactive | inactive | inactive |
